# Reference: PubChem BioAssay (Tox21)
# Several values for one entry are separate records, joined by “and”; a condition that tells them apart may be missing. Identical values can stand only once. Results filed as inconclusive are left out. Entries that show only a call come without a potency. Some structures have more than one record in an assay (separate samples or runs), and their calls can disagree. Activity calls are given as the source filed them. Calls follow the shape of the full dose curve.
# Assay: qHTS assay to identify small molecule agonists of H2AX - cell viability counter screen (AID 1224847); also: nearly all actives have a fitted effect of over 30% in size; as to activity change, negative = cytotoxicity: top concentration of the series differs between compounds
# Details: CHO-K1 viability, CellTiter-Glo luminescence, 3 h; series mostly up to 154 µM; activity change, negative = cytotoxicity: at the top concentration
# Text: National Center for Advancing Translational Sciences [NCATS]
# NIH Chemical Genomics Center [NCGC]
# U.S. Environmental Protection Agency [EPA]
# National Institutes of Environmental Health Sciences [NIEHS]
# National Toxicology Program [NTP]
# U.S. Food and Drug Administration [FDA]
# HTRF phospho-H2AX (Ser139) assay (Cisbio Bioassays, US) enables the quantitative detection of the histone variant H2AX when phosphorylated on serine 139. When double-stranded DNA breaks, either by ionizing radiation or endogenous physiological processes, H2AX becomes phosphorylated at Ser139. This phospho-Ser139 serves as a sensitive biomarker for the detection of such breaks, localizing the site of DNA repair. So, HTRF phospho-H2AX Ser139 is a pertinent assay to study genome stability, the cell cycle, DNA repair, and it serves as a biomarker for cancer, and to understand aging. Wild type CHO-K1 cells were used to identify the inducers of Phospho-H2AX Ser 139 from the Tox21 compound collections. Also cytotoxicity of the Tox21 10K compound library against the CHO-K1 cell line was tested by measuring the cell viability using CellTiter-Glo assay (Promega, Madison, WI).
# Tox21 Assay Protocol Summary:
# The CHO-K1 cells suspended in culture medium containing 10% FBS were dispensed at 1000 cells/ 3 ul/well in 1536-well white wall/solid bottom plates (Greiner Bio-One North America, NC) using a Multidrop Combi (Thermo Fisher Scientific Inc., Waltham, MA). After the assay plates were incubated at 37C overnight, 23 nl of compounds at 15 concentrations (from 5-48 columns) or positive control (from 1 to 4 columns) were transferred to the assay plates using a Pintool station (Wako, San Diego, CA) into each well resulting in a final DMSO concentration of 0.76%. After 3hr incubation at 37C, 3 uL/well CellTiter-Glo luminescent cell viability reagent (Promega Corporation, Madison, WI) was added using a Flying Reagent Dispenser (FRD) (Aurora Discovery, CA). After incubation at room temperature for 30 min, the luminescence intensity was read using a ViewLux plate reader (PerkinElmer, Waltham, MA).
# Potency is read from the fitted curve at half-maximal effect.
SMILES,Potency,"activity change, negative = cytotoxicity"
Oc1ccc(Cl)cc1Cc1ccccc1,89.8 µM (active) and 81 µM (active),
[CH3][Sn]([Cl])([Cl])[Cl],inactive,
CCCCOC(=O)COC(=O)c1ccccc1C(=O)OCCCC,inactive,
COP(=O)(NC(C)=O)SC (stereo not given),inactive,
CN(C)c1nc(=O)n(C2CCCCC2)c(=O)n1C,inactive,
C[N+](C)(C)CC(=O)O,inactive,
COc1ccc(C=O)cc1OC,inactive,
C[N+](C)(C)CC(=O)[O-],inactive,
CCOS(=O)(=O)OCC,inactive,
Cc1cc(Cl)ccc1N=CN(C)C,inactive,
CCOP(=O)(O)OCC (tested in a mixture with another compound),inactive and 28.2 µM (active),
CC(C)(c1ccc(OCC2CO2)cc1)c1ccc(OCC2CO2)cc1 (stereo not given),inactive,
CC(C)(O)C(=O)Nc1ccc([N+](=O)[O-])c(C(F)(F)F)c1,57.8 µM (active) and 73.6 µM (active),
CNC(=S)S,inactive,
COc1ccc(CO)cc1,inactive,
O=[N+]([O-])c1ccc(Cl)c([N+](=O)[O-])c1,102 µM (active),
O=C1Nc2ccc(Cl)cc2C(c2ccccc2)=NC1O (stereo not given),inactive,
Clc1ccc(C(Cl)(Cl)Cl)cc1,inactive,
O=C(O)c1nn(Cc2ccc(Cl)cc2Cl)c2ccccc12,inactive,
CC1(C)Cc2cccc(O)c2O1,inactive,

SMILES,Potency,"activity change, negative = cytotoxicity"
O=NN(c1ccccc1)c1ccccc1,inactive,
Cn1c(-c2ccccc2)cc(-c2ccccc2)[n+]1C,inactive,
COP(=S)(OC)SCn1nnc2ccccc2c1=O,inactive,
COP(=S)(OC)Oc1ccc(Sc2ccc(OP(=S)(OC)OC)cc2)cc1,,-2.04% [at 70.9 µM] (inactive)
CCNc1nc(Cl)nc(NC(C)(C)C#N)n1,inactive,
CS(=O)(=O)NC(=O)c1cc(Oc2ccc(C(F)(F)F)cc2Cl)ccc1[N+](=O)[O-],inactive,
Clc1ccccc1-c1nnc(-c2ccccc2Cl)nn1,100 µM (active),
CCOC(=O)c1ccccc1N,inactive,
CC1=C(C(=O)Nc2ccccc2)SCCO1,,1.37% (inactive)
O=C1CCCO1,inactive,
Clc1cccc(C(Cl)(Cl)Cl)n1,inactive,
CC(O)CN(CC(C)O)CC(C)O (stereo not given),inactive,
N#Cc1nn(-c2c(Cl)cc(C(F)(F)F)cc2Cl)c(N)c1S(=O)C(F)(F)F (stereo not given),101 µM (active),
CCCCOCCOC(C)=O,inactive,
NN=C(N)N,inactive,
CC(C)(c1ccccc1)c1ccc(O)cc1,112 µM (active) and 101 µM (active),
[Cl-].[Cl-].[Cl-].[Fe+3],inactive,
Cc1cccc(N=Nc2ccc(N(C)C)cc2)c1,101 µM (active),
CSc1nc(NC(C)C)nc(NC(C)C)n1,inactive,
CCCCCCCCCc1ccc(O)cc1,90.7 µM (active) and 101 µM (active),
